A word on the AC50: it is the concentration giving half of the maximal activity seen.

Screen size: about 16,000 compounds; about 5,800 (36%) were called active. Inconclusive results (about 23%) are left out. This is one part of the list. A number with no mark means an inactive call. The call rests on the fitted dose curve; in most records, active means well fitted curve in the direction sought with a large enough effect; inconclusive means small, poorly fitted or top-dose-only effect, or effect the other way; inactive means no such curve, though single readings can be large or run the other way.
On the % scale 0 is the no-effect control and ±100 the full control effect.

The target in the experiment is Cytochrome P450 2C19 (Homo sapiens) (UniProt P33261). As to the kind of experiment: Cytochrome panel assay with activity outcomes. As to conditions: recombinant CYP, pro-luciferin dealkylation, luminescence, p450-cyp2c19; series mostly up to 57.1 µM; activity, negative = inhibition: at the top concentration.
Chain of Cytochrome P450 2C19 (Homo sapiens) (P33261 whole entry, looked up): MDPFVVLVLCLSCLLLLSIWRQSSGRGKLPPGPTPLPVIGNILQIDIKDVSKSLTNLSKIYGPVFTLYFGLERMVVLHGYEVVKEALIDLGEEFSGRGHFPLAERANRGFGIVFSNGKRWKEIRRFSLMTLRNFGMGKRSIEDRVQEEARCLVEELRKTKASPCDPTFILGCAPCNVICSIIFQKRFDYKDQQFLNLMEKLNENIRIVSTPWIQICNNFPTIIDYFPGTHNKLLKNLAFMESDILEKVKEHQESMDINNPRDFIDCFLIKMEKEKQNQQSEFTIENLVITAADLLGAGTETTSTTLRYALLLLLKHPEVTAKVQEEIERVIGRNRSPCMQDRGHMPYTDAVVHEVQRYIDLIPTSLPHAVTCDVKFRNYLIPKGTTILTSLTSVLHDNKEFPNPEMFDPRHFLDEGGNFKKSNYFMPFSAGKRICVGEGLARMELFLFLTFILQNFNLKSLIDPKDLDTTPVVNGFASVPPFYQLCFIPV
As to `O=C(CC1C(=O)N(c2ccc(Cl)cc2)C(=S)N1CCc1ccncc1)Nc1ccc(F)cc1` (centres undefined), the half-maximal activity concentration (AC50) was 0.02 µM (active). On to `CCOC(=O)c1nn(-c2ccccc2)c(-c2ccccc2)c1C(=O)c1ccccc1`, for which the AC50 is 10 µM (active).

Take `Cn1c(=O)c(-c2ccc(F)cc2)nc2cnc(Oc3ccccc3)nc21`: the “activity, negative = inhibition” value is 30.5%. In the case of `COc1ccc2[nH]cc(CCNc3cc(-c4ccccc4C)ncn3)c2c1`, the AC50 was 7.94 µM (active).

Take `NC(=O)c1cc[n+](CC2=C(C(=O)[O-])N3C(=O)[C@@H](NC(=O)Cc4cccs4)[C@@H]3SC2)cc1`: the activity, negative = inhibition was -11.8% [at 25.6 µM]. The same measure, in the same setting: the figure for `CS(=O)(=O)c1cnc2c(-c3ccc(F)cc3)cnn2c1N` is -15.9%. In the case of `COc1ccc(C(=O)N2CCC3(CCCN(C)C3)CC2)cc1`, the “activity, negative = inhibition” value was -24.1%. As to `CN(C)c1ncc2nc(-c3ccc(F)cc3)c(=O)n(CCc3ccccc3)c2n1`, the “activity, negative = inhibition” value was -11.8%. In the case of `N#Cc1cccc(C(c2nnnn2C2CCCC2)N2CCCCCC2)c1` (centres undefined), the AC50 is 5.62 µM (active). Take `CN(C)c1ncc2nc(-c3ccc(F)cc3)c(=O)n(C)c2n1`: the “activity, negative = inhibition” value was -2.46%. On the same count and under the same terms, then `Cc1ccc(S(=O)(=O)NC(=O)OC23COCN2COC3)cc1`, with 12.8% [at 11.4 µM]. On the same count and under the same terms, then `C[N+]1(C)CCC(=C(c2ccccc2)c2ccccc2)CC1`, with 3.56% [at 25.6 µM].

On to `COc1cc(NCCC(=O)O)c2ncccc2c1`, for which the activity, negative = inhibition was -14.2% [at 11.4 µM]. For `CC(=O)NC1(c2ccc(F)cc2)CCN(C(=O)Nc2ccc(F)cc2F)CC1`, the AC50 was 7.08 µM (active). On the same count and under the same terms, then `COC(=O)[C@@]1(Cc2ccccc2)[C@H]2c3cc(C(=O)N4CCCC4)n(CCc4ccccn4)c3C[C@H]2CN1C(=O)c1ccccc1`, with 25.1 µM (active).

Take `Oc1ccc(-c2[nH]ncc2-c2ccc(Cl)cc2)c(O)c1`: the AC50 is 0.251 µM (active).

Regarding `CN(C)c1ccc(-c2cc(NCc3ccccc3)ncn2)cc1`, the “activity, negative = inhibition” value was -21.1%. Take `Cc1ccc(S(=O)(=O)Oc2cc(S(=O)(=O)O)cc3cc(S(=O)(=O)O)cc(N)c23)cc1`: the activity, negative = inhibition is 7.86% [at 11.4 µM]. Consider `CN(C)c1ncc2nc(-c3ccc(F)cc3)c(=O)n(Cc3cccs3)c2n1`, for which the “activity, negative = inhibition” value is 4.17%. `O=C1CCCCC(=O)c2ccccc2N1`: the “activity, negative = inhibition” value is -6.61%. Take `CCN(CC)CCNC(=O)C(C)c1nn(C)c(=O)c2ccccc12` (centres undefined): the “activity, negative = inhibition” value was -28%.

As for `Nc1ncnc2c([C@@H]3O[C@@H](CO)[C@H](O)[C@@H]3O)nsc12`, the activity, negative = inhibition is 20.7% [at 11.4 µM]. Regarding `COc1cccc(-c2ccc3ncnc(NCc4cnc(C)cn4)c3c2)c1`, the AC50 was 15.8 µM (active). As to `O=C(c1cnccn1)N1CCC2(CC1)CCN(c1ncccn1)CC2`, the “activity, negative = inhibition” value is -1.14%. As for `CC(=O)Nc1ccc(C(=O)NNC(=O)CCc2ccccc2)cc1`, the “activity, negative = inhibition” value is -11.5%.

`COC(=O)c1ccccc1NS(=O)(=O)c1ccc2c3c(cccc13)C(=O)N2`: the AC50 was 0.794 µM (active). With `Cc1ccc(NC(=O)CN2C(=O)S/C(=C\c3cccn3C)C2=O)cc1`, the “activity, negative = inhibition” value is -11.2%. Take `O=C(CSc1ncnc2nc[nH]c12)c1ccccc1`: the activity, negative = inhibition was 6.64% [at 11.4 µM].

With `O=S(=O)(/N=C(/Nc1ccc(F)cc1F)c1ccc(Cl)cc1)c1ccccc1`, the “activity, negative = inhibition” value is -10.4%. Regarding `Cc1cc(C)c2nc3c(c([C@H](O)[C@@H]4CCCCN4)c2c1)CC/C3=C/c1ccc(Cl)cc1`, the activity, negative = inhibition was -6.83% [at 11.4 µM].

`COc1cc(OC)c2nc(C)c3c(c2c1)N(c1ccc(O)cc1)CC3`: the AC50 was 14.1 µM (active).

For `O=c1c(-c2ccccc2)nc2cnc(N3CCOCC3)nc2n1Cc1cccs1`, the “activity, negative = inhibition” value is -32.2%. Regarding `O=[N+]([O-])c1cccc(-c2nc(-c3ccccc3)c(-c3cccs3)[nH]2)c1`, the AC50 is 2.51 µM (active). `CN(CC[C@@H](Oc1ccc(-c2ccccc2)cc1)c1ccc(F)cc1)CC(=O)O`: the half-maximal activity concentration (AC50) is 6.31 µM (active).

Take `NCCNS(=O)(=O)c1ccc(N)cc1`: the activity, negative = inhibition was -4.78% [at 11.4 µM].

Take `O=c1c(Cl)c(N2CCN(S(=O)(=O)c3ccc(F)cc3)CC2)cnn1-c1cccc(Cl)c1`: the AC50 was 4.47 µM (active). For `CC(=O)NCCc1ccc(O)c(O)c1`, the AC50 result was “inactive”. Same read-out and setting: the figure for `O=C(Cc1ccccc1I)Nc1ccccc1` is 6.31 µM (active). Take `NS(=O)(=O)c1ccc(NC(=O)Nc2cccc3ccccc23)cc1`: the “activity, negative = inhibition” value is 2.76% [at 11.4 µM]. Turning to `COc1cccc(C(=O)N(Cc2ccccc2)Cc2cc3cc4c(cc3[nH]c2=O)OCCO4)c1`, the AC50 is 15.8 µM (active).

Turning to `CCNc1ncc2nc(-c3cccs3)c(=O)n(C[C@H]3CCCO3)c2n1`, the “activity, negative = inhibition” value is -9.35%. Same read-out and setting: then `O=C(COc1ccc(Cl)cc1)Nc1ccc(N2CCN(C(=O)c3ccco3)CC2)cc1`, with -27.1%; and `O=C(O)/C(=C/c1c(C(=O)O)[nH]c2cc(Cl)cc(Cl)c12)c1ccccc1`, with -13.2%. Turning to `COc1ccc(/C=N\NC(=O)O)cc1`, the activity, negative = inhibition is 11% [at 11.4 µM]. For `COc1ccccc1CNc1ccnc(-c2ccccc2Cl)n1`, the AC50 is 1.58 µM (active).

In the case of `C=CCSc1ccsc1C(=O)O`, the “activity, negative = inhibition” value was -21.7%.

In the case of `O[C@@H](c1cc(C(F)(F)F)nc2c(Cl)cc(Cl)cc12)[C@@H]1CCCCN1`, the activity, negative = inhibition was -14.3% [at 11.4 µM]. Take `O=C(c1ccc([N+](=O)[O-])cc1)[C@@H](Br)[C@@H](Br)c1ccnc2ccccc12`: the AC50 is 1.26 µM (active).

Turning to `CCOC(=O)/C(C#N)=C\c1ccc(OCC(=O)Nc2ccc(C)cc2C)c(OC)c1`, the AC50 is 2.82 µM (active). Regarding `CCOC(=O)CSC1=C(C#N)C(c2sccc2C)CC(=O)N1` (centres undefined), the AC50 was 7.94 µM (active). Turning to `CCCCN1C(=O)NC(NC(=O)c2ccco2)(C(F)(F)F)C1=O` (centres undefined), the AC50 was 8.91 µM (active). In the case of `CN(C)CCCn1c2ccccc2c2cnccc21`, the “activity, negative = inhibition” value was 26.7% [at 11.4 µM]. The same measure, in the same setting: the figure for `COc1ccc(C(=O)N2CCC3(CCN(Cc4cc(C(F)(F)F)cc(C(F)(F)F)c4)CC3)CC2)cc1` is -12.6%; for `Cc1ccccc1NC(=O)Cn1cnc2c1c(=O)n(C)c(=O)n2C` it is -34.6%; for `CC[C@]1(O)C[C@@H]2CN(CCc3c([nH]c4ccccc34)[C@](C(=O)OC)(c3cc4c(cc3OC)N(C=O)[C@H]3[C@@](O)(C(=O)OC)[C@H](C(=O)OC)[C@@]5(CC)C=CCN6CC[C@]43[C@H]65)C2)C1` it is -33.8%.

In the case of `CN(C)Cc1ccccc1-c1cc(-n2ccnc2)ncn1`, the AC50 was 25.1 µM (active). As to `O=C(NCc1ccccc1)C(c1ccncc1)N(C(=O)c1csnn1)C1CC1` (centres undefined), the AC50 is 8.91 µM (active). Consider `Cc1nc2c(OCc3ccccc3)cccn2c1CC#N`, for which the “activity, negative = inhibition” value was -11.3%. The same measure, in the same setting: then `O=C(c1ccco1)N1CCC2(CC1)CCN(c1ccccc1)CC2`, with -29.3%.

On to `CN(C)C[C@H]1CCC[C@@H](CN(C)C)C1=O`, for which the activity, negative = inhibition is 19.2% [at 11.4 µM].

On to `O=C(Cc1cccc2ccccc12)N/N=C/c1ccc(Sc2nc3ccccc3s2)o1`, for which the AC50 was 0.891 µM (active). For the molecule `CCOC(=O)c1ccccc1Oc1c(F)c(F)nc(NCCO)c1F`, the AC50 is 2.51 µM (active).

Regarding `O=C(O)CCC(=O)N1CCN(c2ccccn2)CC1`, the “activity, negative = inhibition” value was -10.9%.

On to `COc1ccccc1NC(=O)CN1CCN(C2c3ccccc3-c3ccccc32)CC1`, for which the AC50 is 0.708 µM (active). On the same count and under the same terms, then `COc1ccccc1-c1cc(Nc2ccn[nH]2)ncn1`, with 6.31 µM (active).

For the molecule `CCOC(=O)c1c(CC(C)C)csc1NC=O`, the AC50 is 14.1 µM (active). On the same count and under the same terms, the figure for `CC1(C)CCCN(C(=O)N2c3ccccc3Sc3ccccc32)C1` is 0.562 µM (active). Take `CCNc1ncc2nc(-c3cc(F)cc(F)c3)c(=O)n(CCOC)c2n1`: the “activity, negative = inhibition” value is -41.4%. With `O=C(O)c1ccccc1C(=O)Nc1cc2c(cc1Br)-c1ccccc1C2=O`, the activity, negative = inhibition is -19.4% [at 11.4 µM].

`CCn1c(SCC(=O)NC(=O)NCc2ccco2)nnc1-c1cccs1`: the AC50 is 14.1 µM (active). Regarding `C[C@@H](C(=O)Nc1ccc2ccccc2c1)[C@@H]1C[C@@]1(C)[C@@H](NC(=O)c1ccncc1Cl)c1ccccc1`, the “activity, negative = inhibition” value is -38.4%. For `C=CCn1c(Cc2c[nH]c3ccccc23)nnc1SCC(=O)NCc1ccccc1`, the AC50 is 25.1 µM (active). Regarding `CCOC(=O)c1c(C)oc2c1cc(O)c1ccccc12`, the AC50 is 3.55 µM (active).

For the molecule `Cc1ccc(C(=O)NC(=S)NCC(=O)c2ccccc2)cc1`, the “activity, negative = inhibition” value was -26.2%.

Turning to `Cc1ccnc2nc(C(=O)OCC(=O)Nc3ccc4c(c3)OC(F)(F)O4)nn12`, the “activity, negative = inhibition” value is -13.2%. Take `CNC(=O)c1sc(-c2cccnc2)nc1C`: the “activity, negative = inhibition” value is -9.33%. Turning to `N#CCCn1nnc2ccccc21`, the “activity, negative = inhibition” value was -23.8%. Consider `NS(=O)(=O)c1cc(C(=O)O)c(O)c2ccccc12`, for which the activity, negative = inhibition is -24.4% [at 11.4 µM].

For `O=S(=O)(NCc1cc(-c2ccccc2Cl)no1)c1ccc(Cl)cc1`, the AC50 is 0.0562 µM (active).

In the case of `COC(=O)C1=C(N)N(c2ccccc2C(F)(F)F)C2=C(C(=O)CCC2)C1c1ccc2c(c1)OCO2` (centres undefined), the AC50 is 20 µM (active). `O=C(NNc1nc2ccccc2s1)C1CC1`: the AC50 was 15.8 µM (active).

Regarding `O=C(CNC(=O)c1ccco1)OCc1c(F)cccc1Cl`, the AC50 is 15.8 µM (active).

As to `CCCCOC1(c2ccccc2)OC(=O)c2ccccc21` (centres undefined), the AC50 is 6.31 µM (active). For `N#Cc1cccc(-c2nc(Nc3ccccc3)c3ccccc3n2)c1`, the “activity, negative = inhibition” value is 15.4%. For `CCC(C#CCN1CCCCC1)(CC)OCCC#N`, the half-maximal activity concentration (AC50) is 14.1 µM (active). Regarding `CCOC(=O)c1c(C)nc2c(c1-c1ccccc1)C(=O)CC(C)(C)C2`, the AC50 is 7.08 µM (active).

`Cc1cc(OCCn2cc(/C(N)=N/O)c3ccccc32)ccc1Cl`: the AC50 was 0.708 µM (active). Take `O=[N+]([O-])c1cccc(-c2nc(-c3ccncc3)no2)c1`: the AC50 is 0.891 µM (active). On the same count and under the same terms, the figure for `N#C/C(=C\c1ccc(O)c(O)c1)C(=O)OCCc1cccs1` is 6.31 µM (active); for `Cc1ccc(N(Cc2ccc([N+](=O)[O-])cc2)C(=O)c2ccco2)cc1` it is 10 µM (active); for `O=C(Nc1nc2ccccc2n1Cc1ccccc1)c1ccc(COc2ccccc2[N+](=O)[O-])o1` it is 1.26 µM (active). Turning to `O=C1NC(=O)C(c2ccccc2)(c2ccccc2)N1`, the “activity, negative = inhibition” value is 10.9%. With `O=C(c1ccncc1)N1CCC2(CCN(Cc3nccs3)CC2)CC1`, the “activity, negative = inhibition” value was 6.61%. For the molecule `CC(C)NC(=O)c1ccc2c(=O)n(Cc3ccco3)c(=S)[nH]c2c1`, the “activity, negative = inhibition” value was -20.7%.

The values are drawn from PubChem BioAssay AID1851 (National Center for Advancing Translational Sciences (NCATS), 2009).
